Screens from PubChem.
Shown are actives, neighbours in structure and some others; about 2.7% of the full set was active somewhere.
KKLEB cytotox – cytotoxicity in KKLEB CF airway cells, primary screen, cytotoxicity control for CF NF-kB inhibitor project, cell-based, uHTS, fluorescence assay plates; KKLEB CF airway cells viability, ATPlite luminescence, overnight; active compounds read low; cells stimulated with P. aeruginosa culture filtrate; activity change (cytotoxicity), % at 5 µM; actives 0.36% (n = 360,000); AID 602141, 2011;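 active means corrected activity change at or below -50% at 5 µM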
HIF-2a block – HIF-2a reporter inhibitors, primary screen, luminescence, 786-0 RCC cells. AID 624352, 2012. inhibition, % at 18.8 µM. 786-0 RCC cells HIF-2a reporter, luciferase luminescence, overnight. actives 0.72% (n = 360,000);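 active means inhibition of the luminescence signal of 40% or more relative to plate controls, in a single-dose primary screen at 18.75 µM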
Peg3 prom inh-1 – Peg3 promoter-driven luciferase inhibitors, primary screen, cell-based, HeLa, luciferase luminescence. HeLa PEG-Prom luciferase reporter, overnight. actives 1.7% (n = 360,000). inhibition, % at 20 µM;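 active means inhibition of at least 50% at 20 µM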
CF NFkB inh – inhibitors of PAF-induced NF-kB signaling, primary screen, cell-based, GFP fluorescence, uHTS; KKLEB NF-kB-GFP reporter, GFP fluorescence overnight; inhibition, % at 5 µM; actives 0.86% (n = 360,000); AID 588850, 2011;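 active means at least 50% inhibition at 5 µM, scaled per plate between neutral and stimulator controls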;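 further: PAF is a Pseudomonas aeruginosa culture filtrate used as stimulus; plate controls were PAF-stimulated DMSO wells for no effect and unstimulated DMSO wells for full effect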
MITF TRPM1 inh – inhibitors of MITF-dependent TRPM1 promoter reporter, primary screen, cell-based, SK-MEL-5, single point, luciferase | SK-MEL-5 TRPM1 promoter luciferase, 24 h | inhibition, % at 12.5 µM | actives 0.83% (n = 330,000);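 active means mean inhibition across replicates of 60% or more, whatever share of single replicates reaches that level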
Shn3 inh set2 – reduction of Shn3 3'UTR firefly luciferase signal, primary screen, Schnurri-3 inhibitor project, cell-based, Clone20 osteoblasts, set 2; inhibition, % at 12.5 µM; Clone20 osteoblast Shn3 3'UTR firefly luciferase, 24 h; AID 588674, 2011; actives 0.52% (n = 360,000);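 active means mean inhibition of at least 75% with every replicate also reaching 75%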;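 further: 0% = median of neutral control wells and 100% = pilot-screen positive control compound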
Peg3 prom inh-2 – Peg3 promoter reporter inhibitors, retest, confirmation, cell-based, HeLa, luciferase reporter, single concentration | shares compounds with Peg3 prom inh-1 | HeLa PEG-Prom luciferase reporter, luminescence, overnight | inhibition, % at 20 µM | actives 84% (n = 1,300) | AID 602417, 2012;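 active means at 20 µM dose, 40% or more inhibition averaged across four replicates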
* hit, by the source's call; · = no result shown; ! = not confirmed by another sample.

SMILES	KKLEB cytotox	HIF-2a block	Peg3 prom inh-1	CF NFkB inh	MITF TRPM1 inh	Shn3 inh set2	Peg3 prom inh-2
Cc1ccc(Sc2c(O)c3ccccc3n(C)c2=O)cc1	5	11	27	-3	-9	-4	·
O=C(N/N=C\c1c(O)ccc2ccccc12)c1cncc(Br)c1	-9	-10	65*	22	43	87*	60*
O=C(Nc1ccc(Br)cn1)c1cccc(-c2cc3ccccc3oc2=O)c1	-1	-82	-175	-9	-50	-53	·
Cc1ccccc1OCC(=O)Nc1cccc(C(=O)O)c1	-2	92*	84*	11	92*	56	85*
CC(=O)NC(c1ccc(N(C)C)cc1)c1cc(Cl)c2cccnc2c1O (stereo unspecified)	-8	17	59*	36	·	68	68*
CC1CCCCN1S(=O)(=O)c1ccc(C(=O)N(CCCN(C)C)c2nc3ccc(Br)cc3s2)cc1 (stereo unspecified)	-27	-27	81*	8	95*	-10	93*
CCOC(=O)c1sc2nc(OCc3cccnc3)cc(C)c2c1N	·	-107	·	·	·	·	·
CCN(CC)CCOc1ccc(/C(=C(/Cl)c2ccccc2)c2ccccc2)cc1	3	-7	102*!	39	11	9	96*
CCOC(=O)CSC1=NC(=O)/C(=C\c2ccc(Cl)cc2)S1	-4	-172	88*	9	66*	20	0
CCOc1ccc(C(=O)Nc2cc(NC(=O)c3ccc(OCC)c(Cl)c3)cc(C(=O)O)c2)cc1Cl	4	3	4	-2	-14	-11	·
CCOC(=O)C1CCN(C2=NC(=O)/C(=C/c3ccc(Cl)cc3)S2)CC1	-2	23	24	-1	-7	-20	·
CCC1CCCCN1S(=O)(=O)c1ccc(C(=O)N(CCCN(C)C)c2nc3cc4c(cc3s2)OCO4)cc1 (stereo unspecified)	-23	-5	59*	26	23	1	70*
CN(C)C(=O)c1cccc(-c2cnc3c(NC=O)cc(-c4cccc(C(F)(F)F)c4)cn23)c1	-15	8	57*	-1	·	41	61*
CCc1nc2c(OCC(=O)c3ccc(Cl)cc3Cl)cccn2c1N(C=O)Cc1ccccc1	-4	-23	26	-7	·	24	·
CCC(=O)NC(c1cc(Cl)c2cccnc2c1O)C1CC1 (stereo unspecified)	-10	15	36	2	34	78	·
NC(=O)c1cccc(-c2noc(-c3ccccc3F)n2)c1	11	-156	-159	-28	-31	1	·
COc1ccc(-c2cc(C(=O)N3CCN(c4ccccc4F)CC3)c3ccccc3n2)c(OC)c1	13	22	51*	-9	21	16	52*
CCOC(=O)[C@]12CCC=C1N(Cc1ccc(Cl)cc1Cl)C(=O)[C@H](CC(=O)NCc1ccc(OC)c(OC)c1)C2	·	-10	·	·	·	·	·
CC1(C)N=C(N)N=C(N)N1c1ccccc1	-1	19	1	-5	19	3	·
Nc1[nH]nc2nc(N3CCCC3)nc(-c3ccccc3)c12	-7	18	5	14	11	-16	·
COc1ccc(/C=C2\SC(=S)N(CCC(=O)N(CCO)Cc3ccccc3)C2=O)cc1OC	-10	13	78*	23	7	9	14
O=S(=O)(O)c1cccc2c(N=Nc3ccc(O)c4ncccc34)cccc12	3	3	1	-3	13	3	·
CCn1cc(C(=O)NCc2ccco2)c(=O)c2cc(S(=O)(=O)N3CC(C)CC(C)C3)ccc21 (stereo unspecified)	6	30	58*	-1	16	85*	61*
COc1ccc(CC(=O)N(Cc2ccccc2)c2ccccc2)cc1S(=O)(=O)N1CCOCC1	-9	9	56*	-9	6	-4	47*
COc1ccc2ccccc2c1/C=N\NC(=O)c1cccnc1	-2	-1	-1	-21	·	2	·
SMILES	KKLEB cytotox	HIF-2a block	Peg3 prom inh-1	CF NFkB inh	MITF TRPM1 inh	Shn3 inh set2	Peg3 prom inh-2
Cc1c([N+](=O)[O-])cc(N2C(=O)C=CC2=O)cc1[N+](=O)[O-]	-1	21	105*	3	50	21	98*
COc1ccc(/C=C2\C(=O)ON=C2c2ccccc2)cc1OC	2	22	38	-11	·	-49	·
CCOc1ccc(NC(=O)Nc2cccc(C(=O)O)c2)cc1	-1	88*	85*	-15	94*	79	75*
COCCn1c(-c2ccc(-c3ccc([N+](=O)[O-])cc3Br)o2)nc2c1c(=O)[nH]c(=O)n2CC(C)C	-6	18	52*	19	7	11	30
COc1ccc2nc(C)cc(SCC(=O)N/N=C/c3c(OC)ccc4ccccc34)c2c1	-13	4	63*	-5	13	0	20
Cc1cc(Cl)n2ncc(-c3ccccc3)c2n1	-7	-156	87*	10	-6	-138	68*
O=C(Nc1ccc(Cl)cc1)Nc1cccc(C(=O)O)c1	16	66*	53*	-4	80*	15	36
COc1cc2c(cc1OC)CN(c1nc(-c3cccnc3)nc3ccccc13)CC2	8	-23	65*	6	-8	-1	71*
CC(C)COc1ccc(C(=O)Nc2ccc(NC(=O)c3ccco3)cc2)cc1	6	-4	77*	-10	-13	-6	38
C/C(=N\Nc1ccc([N+](=O)[O-])cc1)c1ccc(C#N)cc1	12	-11	0	-16	-17	0	·
CCOC(=O)c1c2ccc(OCC(=O)NN)cc2n2ccccc12	7	15	15	-25	-7	8	·
COc1ccccc1OCCC(=O)OCC(=O)NCc1ccc(Cl)cc1	2	15	10	-4	-9	-15	·
Oc1c(I)cc(Cl)c2cccnc12	-11	13	55*	7	19	-7	68*
Cc1ccc(NC(=O)c2nc[nH]c2C(=O)NCCN(CCNC(=O)c2[nH]cnc2C(=O)Nc2ccc(C)cc2)CCNC(=O)c2[nH]cnc2C(=O)Nc2ccc(C)cc2)cc1	-23	-25	24	21	32	19	·
